Reference: PubChem BioAssay AID588689 (Southern Research Specialized Biocontainment Screening …, 2011)
Screen size: about 340,000 compounds; about 1,000 (0.29%) were called active. Cut-off read from the data, not from the text of the source: inconclusive = inhibition above about 29% without an active follow-up result; inactive = below that. The list is a sample of the results. Potency and affinity values are given separately.

Target: Genome polyprotein (Dengue virus type 2 (strain 16681-PDK53)) (UniProt P29991)
Sequence (P29991 whole entry, looked up): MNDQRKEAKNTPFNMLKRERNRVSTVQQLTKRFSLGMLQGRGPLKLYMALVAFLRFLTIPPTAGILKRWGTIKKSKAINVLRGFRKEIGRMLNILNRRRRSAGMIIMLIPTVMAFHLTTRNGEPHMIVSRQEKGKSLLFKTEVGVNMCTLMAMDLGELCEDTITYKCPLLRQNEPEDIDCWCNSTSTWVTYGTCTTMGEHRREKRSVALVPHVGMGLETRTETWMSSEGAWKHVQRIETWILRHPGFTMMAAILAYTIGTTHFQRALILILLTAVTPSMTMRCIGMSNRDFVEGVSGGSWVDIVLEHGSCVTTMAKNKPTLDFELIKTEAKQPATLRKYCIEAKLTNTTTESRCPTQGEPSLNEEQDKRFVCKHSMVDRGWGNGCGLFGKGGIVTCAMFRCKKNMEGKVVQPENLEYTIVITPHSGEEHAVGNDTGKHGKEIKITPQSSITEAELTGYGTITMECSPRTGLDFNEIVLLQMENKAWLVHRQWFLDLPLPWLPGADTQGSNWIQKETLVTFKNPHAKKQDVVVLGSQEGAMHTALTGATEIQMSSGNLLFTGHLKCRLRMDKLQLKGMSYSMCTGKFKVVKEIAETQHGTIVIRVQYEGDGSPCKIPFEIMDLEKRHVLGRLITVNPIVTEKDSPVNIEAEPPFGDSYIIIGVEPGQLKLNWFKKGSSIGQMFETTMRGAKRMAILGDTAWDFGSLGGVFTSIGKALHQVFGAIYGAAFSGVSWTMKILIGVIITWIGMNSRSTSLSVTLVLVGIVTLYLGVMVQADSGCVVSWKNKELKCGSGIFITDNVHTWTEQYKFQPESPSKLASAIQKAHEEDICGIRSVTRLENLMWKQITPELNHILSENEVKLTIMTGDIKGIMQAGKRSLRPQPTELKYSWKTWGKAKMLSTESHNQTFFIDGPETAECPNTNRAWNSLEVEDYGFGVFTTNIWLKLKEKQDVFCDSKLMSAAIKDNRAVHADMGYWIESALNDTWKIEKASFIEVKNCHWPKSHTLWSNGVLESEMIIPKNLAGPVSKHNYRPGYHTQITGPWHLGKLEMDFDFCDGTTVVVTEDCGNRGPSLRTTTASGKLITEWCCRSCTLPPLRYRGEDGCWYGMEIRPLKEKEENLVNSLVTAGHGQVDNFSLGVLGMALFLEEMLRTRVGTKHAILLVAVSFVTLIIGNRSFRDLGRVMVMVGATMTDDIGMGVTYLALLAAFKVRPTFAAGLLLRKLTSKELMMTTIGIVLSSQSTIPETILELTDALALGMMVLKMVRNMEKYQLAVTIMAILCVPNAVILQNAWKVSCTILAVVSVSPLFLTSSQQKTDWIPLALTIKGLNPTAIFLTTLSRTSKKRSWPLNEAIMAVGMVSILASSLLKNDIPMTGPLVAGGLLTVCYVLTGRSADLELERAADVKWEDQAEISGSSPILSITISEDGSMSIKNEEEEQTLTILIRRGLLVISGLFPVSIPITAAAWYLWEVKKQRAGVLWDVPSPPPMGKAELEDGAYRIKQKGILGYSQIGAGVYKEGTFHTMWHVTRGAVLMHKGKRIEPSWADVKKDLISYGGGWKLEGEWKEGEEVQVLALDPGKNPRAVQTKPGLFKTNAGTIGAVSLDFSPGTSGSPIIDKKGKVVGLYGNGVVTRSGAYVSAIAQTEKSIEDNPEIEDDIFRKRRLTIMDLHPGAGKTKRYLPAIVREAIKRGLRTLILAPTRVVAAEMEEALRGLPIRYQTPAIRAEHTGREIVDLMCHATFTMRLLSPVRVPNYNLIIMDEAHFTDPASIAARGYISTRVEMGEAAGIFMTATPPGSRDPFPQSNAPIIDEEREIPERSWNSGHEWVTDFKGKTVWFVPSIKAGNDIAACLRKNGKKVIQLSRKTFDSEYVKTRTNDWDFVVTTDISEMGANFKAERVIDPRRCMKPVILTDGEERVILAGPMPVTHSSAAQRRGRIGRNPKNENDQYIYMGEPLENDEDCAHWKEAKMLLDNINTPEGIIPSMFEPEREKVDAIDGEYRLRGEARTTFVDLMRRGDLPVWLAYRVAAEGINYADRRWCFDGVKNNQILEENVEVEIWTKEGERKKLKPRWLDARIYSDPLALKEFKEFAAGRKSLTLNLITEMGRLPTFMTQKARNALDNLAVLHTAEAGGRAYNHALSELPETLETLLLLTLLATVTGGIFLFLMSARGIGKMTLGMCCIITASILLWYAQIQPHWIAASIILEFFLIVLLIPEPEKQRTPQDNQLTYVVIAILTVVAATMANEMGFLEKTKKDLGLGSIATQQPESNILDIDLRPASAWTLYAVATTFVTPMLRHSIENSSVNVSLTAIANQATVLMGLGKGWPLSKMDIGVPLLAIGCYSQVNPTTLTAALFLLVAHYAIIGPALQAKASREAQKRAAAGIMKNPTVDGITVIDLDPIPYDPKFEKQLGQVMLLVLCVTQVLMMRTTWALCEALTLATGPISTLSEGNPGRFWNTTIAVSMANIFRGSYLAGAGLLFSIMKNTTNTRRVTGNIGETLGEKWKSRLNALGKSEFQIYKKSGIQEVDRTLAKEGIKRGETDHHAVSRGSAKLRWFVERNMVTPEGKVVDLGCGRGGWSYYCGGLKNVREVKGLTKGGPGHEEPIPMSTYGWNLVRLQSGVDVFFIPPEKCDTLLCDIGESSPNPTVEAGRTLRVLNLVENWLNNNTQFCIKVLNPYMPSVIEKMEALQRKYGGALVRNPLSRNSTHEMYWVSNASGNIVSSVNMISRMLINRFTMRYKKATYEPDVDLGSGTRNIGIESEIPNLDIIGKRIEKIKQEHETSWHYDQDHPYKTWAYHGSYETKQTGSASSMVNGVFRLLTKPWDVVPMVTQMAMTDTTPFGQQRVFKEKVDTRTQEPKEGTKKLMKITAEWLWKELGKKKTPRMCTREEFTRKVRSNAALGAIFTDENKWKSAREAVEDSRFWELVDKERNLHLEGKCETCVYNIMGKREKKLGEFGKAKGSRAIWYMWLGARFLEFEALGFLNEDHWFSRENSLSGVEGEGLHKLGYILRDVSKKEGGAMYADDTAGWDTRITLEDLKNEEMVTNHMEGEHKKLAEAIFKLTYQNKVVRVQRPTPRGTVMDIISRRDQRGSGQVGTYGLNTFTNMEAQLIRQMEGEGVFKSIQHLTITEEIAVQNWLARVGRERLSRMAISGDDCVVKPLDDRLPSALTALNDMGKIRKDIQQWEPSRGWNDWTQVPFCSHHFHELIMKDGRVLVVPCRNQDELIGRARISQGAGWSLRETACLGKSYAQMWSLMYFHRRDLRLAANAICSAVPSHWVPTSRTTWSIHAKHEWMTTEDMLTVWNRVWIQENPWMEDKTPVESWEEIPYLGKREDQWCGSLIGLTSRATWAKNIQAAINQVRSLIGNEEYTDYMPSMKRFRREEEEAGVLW
Experiment: flavivirus cap methylation enzyme inhibition – biochemical, confirmation dose response, primary screen (AID 588689)
Conditions: Dengue-2 NS5 methyltransferase capping enzyme assay, at 25 µM, stronger effect = higher value

Row | Structure (SMILES) | inhibition | inhibition (measured here: pilot screen replicate inhibition) [%]
1 | O=C(CN1C(=O)/C(=C/c2cccc(Cl)c2)SC1=S)NC1C=CS(=O)(=O)C1 (stereo unspecified) | -2.72% (inactive) | 
2 | CC(=O)NNC(=O)CN1C(=O)/C(=C/c2ccccc2)SC1=S | -2.32% (inactive) | 
3 | COc1cccc(/C=C2/SC(=S)N(CC(=O)NNC(=O)c3ccccc3O)C2=O)c1 | 2.67% (inactive) | 
4 | O=C(O)CN1C(=O)/C(=C\c2cccc(OC(=O)c3ccco3)c2)SC1=S | 2.44% (inactive) | 
5 | O=C1/C(=C\c2cccc(O)c2)SC(=S)N1Cc1ccccc1 | -14.8% (inactive) | 
6 | O=C(O)COc1cccc(/C=C2/SC(=S)N(Cc3ccccc3)C2=O)c1 | 13.1% (inactive) | 
7 | CN1C(=O)/C(=C\c2cccc(OCc3ccccc3)c2)SC1=S | 5.28% (inactive) | 
8 | COc1cccc(/C=C2/SC(=S)N(CC(=O)NNC(=O)c3ccccc3OC)C2=O)c1 | 4.13% (inactive) | 
9 | COc1ccccc1CC(=O)OCC(=O)N1CCN(c2ccc(F)cc2)CC1 | -10.1% (inactive) | 
10 | Cc1[nH]c(C)c(S(=O)(=O)N2CCN(c3cccc(Cl)c3)CC2)c1C(=O)N1CCCCC1 | -6.81% (inactive) | 
11 | CC(C)CCN(C(=O)C1CCCC1)c1c(N)n(Cc2ccccc2)c(=O)[nH]c1=O | 0.73% (inactive) | 
12 | COCCn1c(C)cc(C(=O)CSc2nnnn2C2CCCC2)c1C | -0.76% (inactive) | 
13 | CCOP(=O)(OCC)c1nc(/C=C/c2ccccc2)oc1NCc1ccc(OC)cc1 | -2.05% (inactive) | 
14 | O=S(=O)(Cc1ccccc1)Nc1ccccc1 | 1.96% (inactive) | -2.12
15 | Cc1ccc(NS(=O)(=O)Cc2ccccc2)nc1 | -2.96% (inactive) | 
16 | CNC(=O)NC(=S)NC(=O)c1ccccc1Cl | 2.96% (inactive) | 
17 | COc1cc2c3c(c1)c(C1=NC(=S)NC1=O)c(O)n3C(C)(C)C=C2C | 5.22% (inactive) | 
18 | Cc1ccc2c(c1)c(C1=NC(=S)NC1=O)c(O)n2C | -5.15% (inactive) | 
19 | CC1(C)O[C@@H]2[C@H](O1)[C@@H](CO)O[C@H]2n1cc(Br)c(=O)[nH]c1=O | -17.6% (inactive) | 
20 | NCCCC[C@@H]1NC(=O)c2cc([N+](=O)[O-])cc(F)c2NCCCC[C@@H](C(N)=O)NC(=O)CNC1=O | -4.1% (inactive) | 
21 | O=C(NCc1ccco1)c1nnc(Cc2ccc(F)cc2)o1 | 2.07% (inactive) | 
22 | COc1ccc(-c2cc(-c3ccccc3)c(C#N)c(SCC(=O)O)n2)cc1 | 14% (inactive) | 
23 | N#Cc1c(-c2ccc(Cl)cc2)cc(-c2ccccc2)nc1SCC(=O)O | 1.16% (inactive) | 
24 | O=C(O)c1cccc2c1/C(=N/Nc1ccc([N+](=O)[O-])cc1[N+](=O)[O-])c1ccccc1-2 | 20.5% (inactive) | 
25 | Cc1nnc(NC(=O)c2nc(S(=O)(=O)Cc3ccccc3C)ncc2Cl)s1 | 27.3% (inactive) | 
26 | CSc1ncc(Cl)c(C(=O)Nc2nnc(SC)s2)n1 | 5.42% (inactive) | 
27 | COC(=O)c1ccc(NC(=O)c2nc(S(=O)(=O)Cc3cccc(C)c3)ncc2Cl)cc1 | -59.7% (inactive) | 
28 | CC(=O)Nc1ccc(NC(=O)c2nc(S(=O)(=O)Cc3ccccc3)ncc2Cl)cc1 | -50.4% (inactive) | 

Row | Structure (SMILES) | inhibition | inhibition (measured here: pilot screen replicate inhibition) [%]
29 | Cc1ccccc1CS(=O)(=O)c1ncc(Cl)c(C(=O)Nc2ccc(F)cc2)n1 | -55.8% (inactive) | 
30 | Cc1nnc(NC(=O)c2nc(S(=O)(=O)Cc3ccccc3)ncc2Cl)s1 | 19.6% (inactive) | 
31 | Cc1cccc(CS(=O)(=O)c2ncc(Cl)c(C(=O)NCc3ccccc3)n2)c1 | -74.2% (inactive) | 
32 | Cc1ccc(NC(=O)c2nc(S(=O)(=O)Cc3ccccc3)ncc2Cl)cc1 | -43.4% (inactive) | 
33 | O=C(c1cc(-c2ccc(Br)cc2)nc2ccccc12)N1CCC1 | -2.19% (inactive) | 
34 | COc1ccccc1N1CCN(C(=O)c2oc3c(c2C)C(=O)CC(C)(C)C3)CC1 | 4.65% (inactive) | 
35 | O=C(N/N=C/C(Cl)=C\c1ccccc1)c1cnccn1 | -6.4% (inactive) | 
36 | C=CC[C@H](CC(=O)N[C@H](CO)Cc1ccccc1)C(=O)N[C@@H](COC(=O)[C@H](CC=C)CC(=O)OC(C)(C)C)Cc1c[nH]c2ccccc12 | -0.83% (inactive) | 
37 | COc1ccc(/C=C2/SC(=O)N(CCC(=O)Nc3ccc(S(=O)(=O)Nc4nccs4)cc3)C2=O)cc1 | -5.09% (inactive) | 
38 | O=C(/C(=C(/[O-])c1ccccc1)[n+]1ccccc1)c1ccc([N+](=O)[O-])cc1 | 3.25% (inactive) | 
39 | CCCc1ncc(CN2CCCCC2C(=O)Nc2ccc(Oc3ccccc3)nc2)cn1 (stereo unspecified) | -5.15% (inactive) | 
40 | CCCCn1c(N)c(N(C)C(=O)c2cn(-c3ccccc3)nc2-c2ccccc2)c(=O)[nH]c1=O | -2.61% (inactive) | 
41 | NS(=O)(=O)c1ccc2nc(NC(=O)Nc3ccc(F)cc3)sc2c1 | -9.52% (inactive) | 
42 | O=C(Nc1ccc(Cl)c(S(=O)(=O)N2CCOCC2)c1)c1cccs1 | -1.55% (inactive) | 
43 | CC(=O)Nc1ccc(NC(=O)c2nc(S(=O)(=O)Cc3cccc(C)c3)ncc2Cl)cc1 | -42.6% (inactive) | 
44 | Cc1cccc(CS(=O)(=O)c2ncc(Cl)c(C(=O)Nc3c(C)cccc3C)n2)c1 | -57.4% (inactive) | 
45 | O=C(Nc1ncccc1O)c1ccc2c(c1)OCO2 | 0.74% (inactive) | 
46 | Cc1cc(Cl)ccc1OCC(=O)Nc1ccccc1C(=O)N1CCOCC1 | 5.18% (inactive) | 
47 | O=C1CC(c2ccccc2)NC(=S)N1 (stereo unspecified) | 3.85% (inactive) | 
48 | O=C1NC(=S)NC1(c1ccccc1)c1ccccc1 | -4.65% (inactive) | 
49 | CCSc1nc(O)c(C2OC(=O)c3c2ccc(OC)c3OC)c(=O)n1CC (stereo unspecified) | 6.79% (inactive) | 
50 | CCCSc1nc(O)c(C2OC(=O)c3c2ccc(OC)c3OC)c(=O)n1-c1ccccc1 (stereo unspecified) | 11.7% (inactive) | 
51 | CCCCSc1nc(O)c(C2OC(=O)c3c2ccc(OC)c3OC)c(=O)n1C (stereo unspecified) | -5.49% (inactive) | 
52 | CCCCSc1nc(O)c(C2OC(=O)c3c2ccc(OC)c3OC)c(=O)n1-c1ccccc1 (stereo unspecified) | 17.6% (inactive) | 
53 | Cc1cc2c3c([nH]c2cc1S(=O)(=O)NCc1ccc(CN2CCCCCC2)o1)CCCC3=O | -7.25% (inactive) | 
54 | Cc1ccc(S(=O)(=O)N/N=C/c2ccc(O)c(O)c2)cc1[N+](=O)[O-] | 0.74% (inactive) | 
55 | CCN(CC)CCNC(=O)c1ccc(NC(=O)c2cc(S(=O)(=O)N3CCCCC3)ccc2N2CCOCC2)cc1 | -2.25% (inactive) | 
